A number with no mark means an inactive call. How the calls were made is not given here.
The compounds below were run on Aerobactin synthetase IucA (Klebsiella pneumoniae hvKP1) (assay: IucA enzyme inhibition, primary screen, biochemical, Spectrum library (AID 1346200;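 further: 100% = wells without compound and 0% = wells lacking enzyme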)). Details: malachite green pyrophosphate, A620, at 8 µM, hits give low values.

| Structure (SMILES) | activity remaining [%] |
| --- | --- |
| COc1ccc(-c2coc3cc(O)ccc3c2=O)cc1 | 109 |
| NC(N)=NS(=O)(=O)c1ccc(N)cc1 | 98.6 |
| CC(=O)OC/C=C(\C)CC/C=C(\C)CC/C=C(\C)CC/C=C(\C)CC/C=C(\C)CC/C=C(\C)CC/C=C(\C)CC/C=C(\C)CCC=C(C)C | 120 |
| COc1ccc(C(=O)c2ccccc2O)c(O)c1 | 107 |
| O=C(COc1ccc(Cl)cc1)N1CCN(Cc2ccc3c(c2)OCO3)CC1 | 107 |
| O=C(Oc1ccccc1C(=O)O)c1ccccc1O | 115 |
| COc1ccc2c(=O)ccoc2c1 | 120 |
| COc1ccc(CCC(=O)c2c(O)cc(O[C@@H]3O[C@H](CO)C(O)[C@H](O)C3O[C@@H]3O[C@@H](C)[C@H](O)[C@@H](O)[C@H]3O)cc2O)cc1O (some centres undefined) | 109 |
| O=C1C(O)=C(O)C(=O)C(O)=C1O | 125 |
| COc1cc(OC)c2c(=O)c(OC)c(-c3ccc(OC)c(OC)c3)oc2c1 | 120 |
| C[C@@H]1CC[C@@]2(OC1)OC1CC3C4CC=C5C[C@@H](O)CC[C@]5(C)C4CC[C@]3(C)C1[C@@H]2C (some centres undefined) | 104 |
| C=C1C(=O)OC2CC1C(OC(C)=O)C/C(C)=C/CC/C(C)=C/CC[C@]2(C)O (some centres undefined) | 123 |
| CC(=O)O[C@@H]1CC(=O)[C@@]2(C)C(CC(=O)[C@]3(C)C2CC[C@@]2(C)[C@H](c4ccoc4)OC(=O)C4OC423)C1(C)C (some centres undefined) | 92.3 |
| O=C(CCc1ccc(O)cc1)c1c(O)cc(O)cc1O[C@@H]1O[C@H](CO)[C@@H](O)[C@H](O)[C@H]1O | 105 |
